HIF-2a inh – blocks HIF-2a reporter activity. 786-0 RCC cells HIF-2a reporter, luciferase luminescence, overnight. inhibition, % at 18.8 µM. 0.72% of 360,000 active;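 active = inhibition of the luminescence signal of 40% or more relative to plate controls, in a single-dose primary screen at 18.75 µM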
C8 TRAIL sens – caspase-8 TRAIL sensitization; NB7+C8 cells + TRAIL, ATPlite viability luminescence; 1% of 360,000 active; inhibition (viability loss, TRAIL sensitization), % at 10 µM;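 active = compounds causing at least 50% loss of cell viability in the single-dose screen, relative to plate controls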
CF NFkB inh – blocks PAF-induced NF-kB reporter in cystic fibrosis cells; AID 588850; KKLEB NF-kB-GFP reporter, GFP fluorescence overnight; inhibition, % at 5 µM; 0.86% of 360,000 active;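 active = at least 50% inhibition at 5 µM, scaled per plate between neutral and stimulator controls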;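 note: PAF is a Pseudomonas aeruginosa culture filtrate used as stimulus; plate controls were PAF-stimulated DMSO wells for no effect and unstimulated DMSO wells for full effect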
KKLEB cytotox – reduces viability of KKLEB cystic fibrosis airway cells | KKLEB CF airway cells viability, ATPlite luminescence, overnight; stronger effect = lower value; cells stimulated with P. aeruginosa culture filtrate | activity change (cytotoxicity), % at 5 µM | 0.36% of 360,000 active | AID 602141;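 active = corrected activity change at or below -50% at 5 µM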
Peg3 promoter – Peg3 promoter activity inhibition; HeLa PEG-Prom luciferase reporter, luminescence, overnight; inhibition, % at 20 µM; 1.7% of 360,000 active;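 active = inhibition of at least 50% at 20 µM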
PPC-1+TRAIL kill – compounds killing PPC-1 cancer cells with TRAIL present (potentiator screen, no TRAIL-free arm); PPC-1 cells + TRAIL, ATPLite viability luminescence; cell killing (% activity), % at 4 µM or 5 µM; 0.41% of 220,000 active; AID 1443;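 active = cell killing above 50% in the first pass at 4 µM, then a duplicate retest at 5 µM averaging 50% or more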;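 note: plate controls were cells with TRAIL plus DMSO for no effect and medium-only wells lacking cells for full effect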
Numbers without * were called inactive; x = not tested or not shown; ! = repeats disagree. Shown are actives, neighbours in structure and some others; about 3.1% of the full set was active somewhere.

SMILES	HIF-2a inh	C8 TRAIL sens	CF NFkB inh	KKLEB cytotox	Peg3 promoter	PPC-1+TRAIL kill
Cc1ccc(N/N=C(\C#N)C(N)=S)cc1C	-80.4	16.4	67.1*	-0.4	-7.8	11.2
COc1ccccc1N1CCN(CC(=O)Nc2nc(C)c(C(=O)N(C)C)s2)CC1	14.0	0.9	3.7	5.2	1.7	x
COc1ccccc1NS(=O)(=O)c1ccc2ccccc2c1	13.1	-25.0	-0.2	12.4	27.8	x
COc1cccc(CNc2nc(NCC3CC3)nc3ccsc23)c1	15.3	21.7	-14.1	-26.8	15.8	x
O=C(CCCN1C(=O)/C(=C\c2ccccc2)SC1=S)Nc1ccc(O)cc1	60.9*	9.9	10.3	-10.4	83.2*	x
COc1cccc(CN2CCC2(C)C(=O)Nc2cccc(Oc3ccccc3)c2)c1F (stereo not drawn)	2.6	5.6	-4.5	-3.3	52.0*	x
CCCCN1C[C@H](CSC)[C@@H](CC(=O)Nc2ccc(OC)cc2)C1=O	6.8	1.6	2.4	-5.0	-0.8	x
O=C(O)c1cc(-c2ccc3ccccc3c2)nc2ccc(F)cc12	-208.7	54.5*	4.3	-12.2	-180.7	x
O=C1c2cccc3cccc(c23)C(=O)N1CCN1CCN(CC(O)COc2ccc3ccccc3c2)CC1 (stereo not drawn)	-13.6	-2.7	-17.4	-15.1	78.7*	10.7
O=C1/C(=C\c2cccnc2)SC(=S)N1C1CCS(=O)(=O)C1 (stereo not drawn)	28.1	31.9	66.4*	-5.8	39.0	4.5
Cc1ccc(CSc2sc(C(=O)c3ccccc3)c(N)c2C#N)cc1	-37.6	-5.1	7.2	-10.3	-76.3	-0.6
CN(c1cccc(NC(=O)COc2ccc(Cl)cc2Cl)c1)S(C)(=O)=O	-253.7	56.8*	11.3	-22.0	-204.0	35.5
COC(=O)c1[nH]c2c(c1C)C(=O)CC(c1ccccc1)C2 (stereo not drawn)	6.0	-6.2	42.5	-28.7	14.7	-4.6
O=C(O)CCn1c(SCCOc2ccccc2)nc2ccccc21	-16.0	9.8	8.6	-1.4	-21.3	x
Cc1cc2nc(-c3cccnc3SCC(=O)NCc3ccco3)[nH]c2cc1C	-181.5	61.5*	6.7	-23.8	-140.0	x
COCC(C)n1c(C)cc(C(=O)COC(=O)c2n[nH]c3ccccc23)c1C (stereo not drawn)	-51.5	57.9*	10.0	-4.6	-48.8	8.0
COc1ccc(/C(C)=N/NC(=O)CNC(=O)/C=C\c2ccccc2OC)c(OC)c1	7.0	-4.7	6.9	-3.3	0.0	x
COCCNC(=O)C1(C)CCCN(Cc2ccc(Oc3ccccc3)cc2)C1 (stereo not drawn)	11.4	6.5	16.3	-10.1	4.3	x
COc1ccc(NC(=O)COC(=O)/C=C/C(=O)OCC(=O)Nc2ccc(OC)c(Cl)c2)cc1Cl	21.5	5.4	-22.1	-8.3	56.2*	16.6
CC1CCC(C(C)C)C(OC(=O)Cn2c(-c3ccccc3)[n+](C)c3ccccc32)C1 (stereo not drawn)	-1.5	57.6*!	55.3*!	-54.3*!	65.2*	23.5
COC1=CC(=O)C(OC)=C(OC)C1=O	14.2	-3.6	58.5*	14.2	62.6*	x
CCOC(=O)c1c(-c2ccccc2)nnn1-c1nc(OCC)nc(N2CCCCC2)n1	9.3	0.5	4.5	10.2	52.7*	7.8
Cc1ccc(S(=O)(=O)N2CCOCC2)cc1NC(=O)COc1ccc(C(=O)c2ccccc2)cc1	-10.9	8.5	2.0	-15.4	61.2*	x
Cc1ccc(C(C)C)c(OCc2ccc(C(=O)N/N=C/c3ccc(O)c(O)c3)cc2)c1	71.5*	30.7	-1.3	14.4	-32.6	29.7
Cn1c(SCC(=O)N/N=C/c2cc([N+](=O)[O-])ccc2O)nnc1-c1ccccc1	3.2	9.4	3.6	7.7	18.6	-1.0
SMILES	HIF-2a inh	C8 TRAIL sens	CF NFkB inh	KKLEB cytotox	Peg3 promoter	PPC-1+TRAIL kill
O=C(CC1C[C@H](C(=O)N2CCOCC2)[C@@]2(CCC3CCCC3)c3[nH]c4ccccc4c3CCN2C1=O)NCc1cccc(C(F)(F)F)c1 (stereo partly drawn)	13.2	48.9	34.7	-34.8	90.2*	x
Cc1ccc([C@H]2C[C@H](O)[C@@H](n3cc(C4CC4)nn3)CN2C(=O)c2cccs2)cc1	2.8	8.2	-1.2	5.0	-6.3	x
O=C1/C(=C/c2ccccc2F)SC(=S)N1CC(=O)N1CCCCC1c1cccnc1 (stereo not drawn)	19.6	12.4	73.8*	-28.4	75.6*	x
CC(=O)Nc1ccc(N/C=C/C(=O)c2ccccc2)cc1	-320.8	9.5	-18.3	-0.1	-332.1	x
COc1ccc(NC(=O)CN(C)S(=O)(=O)c2ccc3c(c2)c(=O)n(C)c(=O)n3C)cc1	8.3	10.4	12.0	1.1	13.5	x
COc1cccc(CN(CCC(C)C)S(=O)(=O)c2cc(Br)ccc2Br)c1	3.8	13.9	11.9	6.9	9.3	x
CCN(CC)CCCNC(=O)C1c2ccccc2C(=O)N(CCOC)C1c1ccc(F)cc1 (stereo not drawn)	18.5	-3.4	-5.9	3.6	-8.4	-6.9
C=CC[C@H](CC(=O)NCCO)C(=O)NC[C@@H](OC(=O)[C@H](CC=C)CC(=O)OC(C)(C)C)c1ccccc1	9.9	-7.5	-24.8	3.2	7.7	x
N=c1c2c(ncn1CCN1CCOCC1)Oc1ccc3ccccc3c1C2c1ccccc1 (stereo not drawn)	30.1	15.9	8.9	-20.8	47.4	30.6
CC(C)C[C@H](NC(=O)c1nc[nH]c1C(=O)N[C@@H](CC(C)C)C(=O)OCc1ccccc1)C(=O)OCc1ccccc1	13.8	52.0*	17.9	-13.7	20.9	x
O=C(COC(=O)COc1ccc(Br)cc1)NNC(=O)c1ccccc1	15.7	-13.5	10.3	-3.4	-15.9	x
O=C(N/N=C/c1ccc(Br)s1)c1ccccn1	-148.6	51.6*	7.0	-4.0	-245.9	33.6
COC(=O)[C@]12CCCCC=C1N(Cc1ccc3c(c1)OCO3)C(=O)[C@H](CC(=O)NCc1cccc3ccccc13)C2	12.8	-0.2	x	x	x	x
COc1ccccc1CNc1nc(NCCOc2ccccc2Cl)c2sccc2n1	-9.0	21.0	18.0	-28.9	59.6*	x
CCN1CCN(c2ccc(S(=O)(=O)N3CCCCC3)cc2NC(=O)/C=C/c2cccc(OC)c2OC)CC1	14.8	1.6	5.0	11.3	68.4*	x
COCCN(CC(=O)Nc1cccc(C)c1C)C(=O)c1oc2c(Cl)cccc2c1C	18.0	3.7	-9.9	-7.2	51.5*	x
O=C(CCl)NC(=O)NC12CC3CC(CC(C3)C1)C2	20.0	0.8	1.3	-10.9	63.1*	9.0
CCn1c(SCC(=O)c2c(N)n(C3CC3)c(=O)[nH]c2=O)nc2cc(S(N)(=O)=O)ccc21	10.7	3.2	-15.0	-1.7	-6.8	x
C=CCN=C(NC#N)SCC(=O)c1cccc(OC)c1	-178.1	6.5	60.9*	-19.9	-171.7	-0.8
O=C(Nc1ccc(-c2cn3ccccc3n2)cc1)c1cccs1	-250.9	51.9*	-64.8	-48.5	-79.0	45.9
COc1ccccc1CNc1nc(NC(C)C)nc2ccsc12	5.7	32.2	-15.3	-14.1	-1.8	x
CCCn1c(NC(=O)c2ccc(Cl)c(S(=O)(=O)N3CCCC3)c2)nc2ccccc21	12.3	43.3	-4.3	-7.0	53.4*	-9.9
CCOc1cc(/C=C2\C(=O)ON=C2c2ccccc2)cc(Br)c1O	78.7*	0.6	34.5	2.2	34.9	x
CSc1nc(-c2ccc(C)cc2)nc(C(Cl)Cl)n1	2.0	-4.5	6.3	-19.3	101.8*	x
Cc1ccc(C2CC2c2n[nH]c(=S)n2-c2ccc(C)cc2)cc1 (stereo not drawn)	-21.5	4.4	-25.1	14.7	-8.3	-2.9

From PubChem BioAssay
